Measured values from PubChem BioAssay (NCATS).
Values joined by “and” are separate entries in the source; they are usually repeats but may differ in a detail not shown here. Equal entries are not always repeated. Inconclusive results are not listed. Active and inactive are the calls of the source. Unless noted, the call rests on the fitted dose curve; in most records, active means well fitted curve in the direction sought with a large enough effect; inconclusive means small, poorly fitted or top-dose-only effect, or another doubt; inactive means no such curve, though single readings can be large; an effect the other way counts as inactive or inconclusive.

Legend:
[1] = Cell Viability - BJ (AID 421; calls by dose curve;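 further: potency means the concentration at half of the fitted maximal effect; cells exposed to compound for 40 hours at 37 °C before readout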); conditions: BJ fibroblast viability, qHTS
In short: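 Luminescent ATP signal (CellTiter-Glo, 20 min at room temperature) served as the read-out of viable BJ cells after 40 hours of compound treatment. Responses were scaled between DMSO and 100 uM tamoxifen, and AC50 values were obtained by Hill modeling.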

[2] = Cell Viability - Hek293 (AID 427;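 active means compounds whose dose-response curve shows a full or clear partial loss of cell viability, called from curve shape rather than a numeric limit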;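 further: potency means the concentration at half of the fitted maximal effect; cells exposed to compound for 40 hours at 37 °C before reading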); conditions: qHTS
In short: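 Luminescent ATP read-out (CellTiter-Glo, 20 min RT) after 40 hr compound exposure at 37 °C in complete medium. Signal normalized to DMSO (basal) and 100 uM tamoxifen (100% inhibition); concentration-response fitted with the standard Hill equation to give AC50.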

[3] = Cell Viability - HepG2 (AID 433; calls by dose curve;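 further: potency means the concentration at half of the fitted maximal effect; potency for ATP loss meaning cytotoxicity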); conditions: qHTS
In short: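 HepG2 hepatocellular carcinoma cells (1500/well) were treated with compounds for 40 h at 37 °C in complete medium; intracellular ATP was read by CellTiter-Glo luminescence. Data were normalized to DMSO and 100 uM tamoxifen, and AC50 came from Hill fits.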

[4] = Cell Viability - MRC5 (AID 434; calls by dose curve;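 further: potency means the concentration at half of the fitted maximal effect; potency reflects cytotoxicity seen as loss of intracellular ATP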); conditions: MRC5 lung fibroblast viability, qHTS
In short: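 Decrease in intracellular ATP, quantified by luciferase light output, reflects compound toxicity toward MRC5 cells exposed for 40 hr in complete culture medium. Concentration-response curves, scaled between DMSO and 100 uM tamoxifen, gave AC50 values.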

[5] = Cell Viability - SK-N-SH (AID 435; calls by dose curve;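 further: potency means the concentration at half of the fitted maximal effect; compound exposure lasted 40 h at 37 °C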); conditions: SK-N-SH neuroblastoma cell viability qHTS
In short: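 SK-N-SH human neuroblastoma cells (1500/well) were exposed to compounds in complete medium for 40 h at 37 °C, and intracellular ATP was then measured by CellTiter-Glo luminescence. AC50 was taken from Hill fits, normalized to DMSO and 100 uM tamoxifen.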

[6] = Cell Viability - N2a (AID 540); conditions: N2a mouse neuroblastoma cell viability; at 92.2 µM (top of the series);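 further: plate controls were DMSO alone for no effect and tamoxifen control for full effect; nearly all actives have a fitted effect of over 45% in size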
In short: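 N2a mouse neuroblastoma, 1500 cells/well, 5 hr settle; compound 40 hr, 37 °C; CellTiter-Glo 20 min RT; luminescence; Hill-fit AC50.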

[7] = Cell Viability - NIH 3T3 (AID 541); conditions: NIH 3T3 cell viability, qHTS; activity change, negative = cytotoxicity: at 92.2 µM (top of the series);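 further: plate controls were DMSO alone for no effect and tamoxifen positive control for full effect; nearly all actives have a fitted effect of over 25% in size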
In short: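 qHTS format; 40 hr compound exposure, 37 °C; CellTiter-Glo luminescence (cellular ATP) read-out after 20 min at RT. Decrease in ATP = cytotoxicity; AC50 from standard Hill fit.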

[8] = Cell Viability - HUV-EC-C (AID 542); further: on the % scale 0 is the no-effect control and ±100 the full control effect; nearly all actives have a fitted effect of over 35% in size
In short: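 Luminescent ATP read-out (CellTiter-Glo, 20 min room temperature) after 40 hr compound treatment of HUV-EC-C cells at 37 °C. Concentration-response data fitted with the standard Hill equation to give AC50; tamoxifen and doxorubicin served as positive controls.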

[9] = Cell Viability - SH-SY5Y (AID 544); conditions: SH-SY5Y neuroblastoma cell viability; viability change, negative = cytotoxic: at 92.2 µM (top of the series); further: potency means the concentration at half of the fitted maximal effect; nearly all actives have a fitted effect of over 55% in size
In short: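 SH-SY5Y, 1500 cells/well, 5 hr pre-incubation 37 °C; cpd 40 hr 37 °C; CellTiter-Glo 20 min RT; luminescence (ATP) read. qHTS concentration-response, Hill fit → AC50. Tamoxifen, doxorubicin as positive controls.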

[10] = Cell Viability - Renal Proximal Tubule (AID 545); conditions: renal proximal tubule cells viability; at 91.7 µM (top of the series), primary cells of rat origin unless noted;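 further: 0% = DMSO only and -100% = 100 µM tamoxifen; nearly all actives have a fitted effect of over 40% in size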
In short: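 Primary rat renal proximal tubule cells (1000/well) were treated with compounds for 40 hr at 37 °C in complete medium. Intracellular ATP was measured by CellTiter-Glo luminescence, and AC50 values came from Hill-equation fits of concentration-response data.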

[11] = Cellular Toxicity (caspase-3) HepG2 (AID 654);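 further: cells exposed to compound for 16 hours before reading; 0% = DMSO alone and 100% = caspase signal from 100 µM tamoxifen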
In short: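 Luminescent Caspase-Glo 3/7 readout after 16 hr compound exposure of human hepatocellular carcinoma HepG2 cells at 37 °C; qHTS concentration-response, normalized DMSO = 0%, 100 uM tamoxifen = 100%; AC50 by standard Hill equation.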

[12] = Cellular Toxicity (caspase-3) HUV-EC-C (AID 656);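 further: 0% = DMSO basal and 100% = 100 µM tamoxifen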
In short: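 HUV-EC-C endothelial cells, 1000/well, were pre-incubated 5 hr at 37°C, then exposed to compounds for 16 hr at 37°C. Caspase-Glo 3/7 luminescence was read after 20 min at room temperature. AC50 came from Hill fits, normalized to DMSO and 100 uM tamoxifen.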

[13] = Cellular Toxicity (caspase-3) SHSY5Y (AID 657)
In short: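 SH-SY5Y human neuroblastoma cells (1500/well) were treated with compounds for 16 h at 37 °C, then Caspase-Glo 3/7 luminescence was read after 1 h at room temperature. Data normalized to DMSO and 10 uM staurosporine; AC50 from Hill fits.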

[14] = Cellular Toxicity (caspase-3) BJ (AID 658);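 further: 0% = DMSO basal and 100% = 10 µM staurosporine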
In short: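 Plated BJ cells (1000/well) rested 5 hr, received compound for 16 hr at 37 °C, then Caspase-Glo 3/7 reagent for 1 hr at room temperature before luminescence reading.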

[15] = Cellular Toxicity (caspase-3) MRC-5 (AID 659);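 further: 0% = DMSO basal and 100% = 10 µM staurosporine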
In short: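 Apoptosis readout in MRC-5 cells: luciferase light generated after caspase 3/7 cleaves a peptide-aminoluciferin substrate, measured post 16 hr compound incubation at 37 °C.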

[16] = Cellular Toxicity (caspase-3) Mesangial (AID 660);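 further: combined caspase 3 and 7 activity read by Caspase-Glo luminescence; cells exposed to compound for 16 h before the caspase read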
In short: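 Luminescent Caspase-Glo 3/7 readout (aminoluciferin substrate cleavage, 20 min RT) after 16 h compound exposure at 37 °C of normal human mesangial cells. Signal increase normalized between DMSO basal and 100 uM tamoxifen; Hill-equation AC50.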

[17] = Cellular Toxicity (caspase-3) SK-N-SH (AID 661);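 further: 0% = DMSO basal and 100% = 10 µM staurosporine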
In short: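 Luminescent Caspase-Glo 3/7 read-out after 16 hr compound exposure of SK-N-SH neuroblastoma cells at 37 °C. Signal increase normalized to DMSO (basal) and 10 uM staurosporine (100%); AC50 from Hill equation fits of qHTS concentration-response data.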

[18] = Cellular Toxicity (caspase-3) H-4-II-E (AID 663);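 further: cells exposed to compound for 16 hr before readout; 0% = DMSO basal and 100% = 100 µM tamoxifen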
In short: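 Caspase 3/7 activation measured in H-4-II-E cells in complete culture medium after 16 hr treatment at 37 °C, using luciferase-coupled substrate readout; AC50 values come from Hill-equation fits of normalized concentration-response data.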

[19] = Cellular Toxicity (caspase-3) Hek293 (AID 664);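 further: cells exposed to compound for 16 h at 37 °C before readout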
In short: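 Luminescent Caspase-Glo 3/7 readout (aminoluciferin release) in HEK293 cells after 16 h compound treatment, 37 °C. Normalization: DMSO = basal, 100 uM tamoxifen = 100% stimulation. Concentration-response fitted with standard Hill equation for AC50.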

[20] = Cellular Toxicity (caspase-3) NIH 3T3 (AID 666);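 further: 0% = DMSO basal and 100% = 100 µM tamoxifen stimulation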
In short: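 NIH 3T3, 1000 cells/well, 5 hr settle then 16 hr compound at 37°C; Caspase-Glo 3/7, 20 min RT, luminescence. DMSO = basal, 100 uM tamoxifen = 100%. Hill-equation AC50, qHTS.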

[21] = Cellular Toxicity (caspase-3) Renal Proximal Tubule (AID 667); conditions: renal proximal tubule cells; at 91.7 µM (top of the series), primary cells freshly taken from rat, solvent-only wells 0%, staurosporine 100% unless noted;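 further: cells exposed to compound for 16 hours at 37 °C before detection; 0% = DMSO basal and 100% = 10 µM staurosporine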
In short: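 Primary rat proximal tubule cells, 1000/well, 5 h plating at 37 °C, then compound 16 h at 37 °C. Caspase-Glo 3/7 reagent, 1 h RT, luminescence. Normalized to DMSO (basal) and 10 uM staurosporine (100%); Hill-fit AC50.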

[22] = biological target: Cytochrome P450 3A4 (Homo sapiens) (UniProt P08684); assay: qHTS Assay for Inhibitors and Substrates of Cytochrome P450 3A4 (AID 884); further: potency means the concentration at half of the fitted maximal effect; nearly all actives have a fitted effect of over 50% in size
In short: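 Luminescent readout of luciferin produced by CYP3A4 (20 nM) dealkylation of Luciferin-PPXE, 25 uM (its KM). NADPH-driven reaction ran 60 min at RT after 10 min compound preincubation; data scaled to 57 uM ketoconazole as 100% inhibition.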

[23] = biological target: Cytochrome P450 3A4 (Homo sapiens) (UniProt P08684); assay: qHTS Assay for Activators of Cytochrome P450 3A4 (AID 885); further: nearly all actives have a fitted effect of over 65% in size
In short: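 CYP3A4 activity: Luciferin-PPXE O-dealkylation, 25uM substrate, 200mM KPO4, RT throughout. Read-out is luciferase luminescence; higher values reflect activation.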

[24] = MultiTox-Fluor Cytotoxicity Assay - LYMP1-001 - Live Cells (AID 947);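 further: 0% = DMSO only and full inhibition = tetraoctylammonium bromide control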
[25] = Cell Viability - LYMP1-002 - Assay at 16 hr (AID 948);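 further: 0% = DMSO alone and full effect = 92 µM tetraoctylammonium bromide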
In short: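 Human lymphoblastoid cells (LYMP1-002), 2500/well, were preincubated 5 hr at 37 C, then exposed to compounds for 16 hr at 37 C in complete medium. Cellular ATP was read by CellTiter-Glo luminescence after 30 min at room temperature; AC50 from Hill fits.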

[26] = MultiTox-Fluor Cytotoxicity Assay - LYMP1-002 - Live Cells (AID 955); further: on the % scale 0 is the no-effect control and ±100 the full control effect
In short: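 LYMP1-002 lymphoblastoid cells; 2500 cells/well; 16 hr compound exposure, 37 C; MultiTox-Fluor reagent 60 min RT; live-cell fluorescence Ex/Em=405/510; qHTS concentration-response, Hill-equation AC50; tetraoctylammonium bromide positive control.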

[27] = MultiTox-Fluor Cytotoxicity Assay - LYMP1-002 - Dead Cells (AID 960);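 further: 0% = DMSO and 100% = tetraoctylammonium bromide; nearly all actives have a fitted effect of over 60% in size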
In short: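 Readout: fluorescence at 485/520 from cell-impermeant bis-AAF-R110 cleaved by proteases leaking from damaged cells. LYMP1-002 lymphoblastoid line, 16 hr compound treatment at 37 C, concentration-response in qHTS format; Hill-equation AC50 values.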

[28] = MultiTox-Fluor Cytotoxicity Assay - LYMP1-003 - Dead Cells (AID 961);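 further: 0% = DMSO and 100% = tetraoctylammonium bromide; nearly all actives have a fitted effect of over 70% in size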
In short: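 Human lymphoblastoid LYMP1-003 cells (2500/well) were treated with compounds for 16 hr at 37 C in complete medium. Dead-cell protease release was read by bis-AAF-R110 fluorescence (Ex/Em 485/520). AC50 came from Hill fits, normalized to DMSO and 15 uM tetraoctylammonium bromide.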

[29] = MultiTox-Fluor Cytotoxicity Assay - LYMP1-003 - Live Cells (AID 962);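 further: 0% = DMSO only and full loss = 92 µM tetraoctylammonium bromide; cytotoxic hits lower the live-cell protease signal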
In short: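 Readout: live-cell fluorescence (Ex/Em=405/510) from GF-AFC cleavage after 60 min MultiTox-Fluor reagent at room temperature. Lymphoblastoid LYMP1-003 cells, 16 hr compound treatment, 37 C. Concentration-response fitted to standard Hill equation for AC50.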

[30] = Cell Viability - LYMP2-003 (AID 965);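 further: cells exposed to compounds for 24 h before reading; 0% = DMSO only and full effect = 92 µM tetraoctylammonium bromide; nearly all actives have a fitted effect of over 50% in size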
In short: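 Human lymphoblastoid cells (2500/well) were pre-incubated 5 hr at 37 C, then exposed to compounds over a concentration range for 24 hr at 37 C. Intracellular ATP was read by CellTiter-Glo luminescence; AC50 came from Hill-equation fits.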

[31] = Cell Viability - LYMP2-004 (AID 966);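 further: plate controls were DMSO only for no effect and tetraoctylammonium bromide control for full effect; nearly all actives have a fitted effect of over 65% in size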
In short: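 Luminescent ATP read-out (CellTiter-Glo, 30 min RT) after 24 hr compound exposure at 37 C; 2500 lymphoblastoid cells/well, complete medium. Decrease in ATP = cytotoxicity; AC50 from standard Hill model.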

[32] = Cell Viability - LYMP2-005 (AID 967);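 further: plate controls were DMSO only for no effect and 92 µM tetraoctylammonium bromide control for full effect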
In short: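 CellTiter-Glo luminescence (cellular ATP) read-out; LYMP2-005 lymphoblastoid cells, 2500/well, 5 h pre-incubation, then 24 h compound exposure at 37 C in complete medium. Tetraoctylammonium bromide positive control; AC50 by standard Hill fit.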

[33] = Cell Viability - LYMP2-009 (AID 968);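 further: 0% = DMSO alone and the full-kill end = tetraoctylammonium bromide at 92 µM; nearly all actives have a fitted effect of over 55% in size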
[34] = Cell Viability - LYMP2-011 (AID 969);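 further: 0% = DMSO only and full inhibition = 92 µM tetraoctylammonium bromide; nearly all actives have a fitted effect of over 60% in size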
In short: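 Luminescent ATP read-out (CellTiter-Glo, 30 min RT) after 24 hr compound exposure at 37 C in human lymphoblastoid cells, 2500 cells/well. Decreasing ATP indicates cytotoxicity; AC50 from standard Hill fit.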

[35] = Cell Viability - LYMP2-013 (AID 970);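 further: 0% = DMSO only and full inhibition = tetraoctylammonium bromide control; nearly all actives have a fitted effect of over 55% in size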
In short: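 CellTiter-Glo luminescence (cellular ATP) read after 30 min at RT. Cells: human lymphoblastoid line, 2500/well, 24 hr compound exposure at 37 C. Tetraoctylammonium bromide positive control; AC50 via standard Hill fit of qHTS titrations.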

[36] = Cell Viability - LYMP2-015 (AID 971);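 further: 0% = DMSO only and full effect = 92 µM tetraoctylammonium bromide; nearly all actives have a fitted effect of over 55% in size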
In short: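 qHTS cytotoxicity: 2500 cells/well, 5 hr 37 C, compound 24 hr 37 C, CellTiter-Glo 30 min RT, luminescence. Loss of ATP = toxicity; AC50 via standard Hill fit.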

[37] = Cell Viability - LYMP2-019 (AID 973)
In short: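 qHTS, 1536-well; 2500 cells/well; 5 hr pre-incubation, 24 hr compound exposure, 37 C; CellTiter-Glo added, 30 min RT; luminescence read; AC50 via standard Hill equation.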

[38] = Cell Viability - LYMP2-021 (AID 974)
In short: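 ATP luminescence (CellTiter-Glo, 30 min RT) after 24 h compound exposure at 37 C; 2500 human lymphoblastoid cells/well, 5 h settle beforehand. Cytotoxicity = concentration-dependent ATP drop, AC50 by Hill fit.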

[39] = Cell Viability - LYMP2-023 (AID 975)
In short: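 CellTiter-Glo luminescence after 30 min at room temperature; decrease in intracellular ATP reflects toxicity. Cells: human lymphoblastoid line, 2500/well, 24 hr compound exposure at 37 C. AC50 fitted to standard Hill equation from concentration-response.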

[40] = Cell Viability - LYMP2-025 (AID 976)
In short: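 CellTiter-Glo luminescence (cellular ATP) after 24 h compound exposure at 37 C; LYMP2-025 human lymphoblastoid cells, 2500/well, complete medium. Tetraoctylammonium bromide positive control. AC50 by Hill equation fit of qHTS concentration-response.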

Chain of Cytochrome P450 3A4 (Homo sapiens) (P08684 whole entry, looked up): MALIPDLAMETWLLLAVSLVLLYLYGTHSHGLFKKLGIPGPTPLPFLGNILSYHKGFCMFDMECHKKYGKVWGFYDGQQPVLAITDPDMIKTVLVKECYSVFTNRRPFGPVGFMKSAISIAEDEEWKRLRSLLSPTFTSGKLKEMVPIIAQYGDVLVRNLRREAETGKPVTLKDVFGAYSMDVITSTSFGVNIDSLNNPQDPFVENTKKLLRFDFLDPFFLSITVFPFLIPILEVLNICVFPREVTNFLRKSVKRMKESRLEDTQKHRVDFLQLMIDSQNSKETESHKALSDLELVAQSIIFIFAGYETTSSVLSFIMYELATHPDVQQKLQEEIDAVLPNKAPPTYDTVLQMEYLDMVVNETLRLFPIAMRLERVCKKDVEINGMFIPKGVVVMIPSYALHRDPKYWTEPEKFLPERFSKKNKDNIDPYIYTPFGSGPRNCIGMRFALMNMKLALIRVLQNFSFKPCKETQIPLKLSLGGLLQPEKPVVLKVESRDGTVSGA

C[C@H]1CCCC(=O)CCC/C=C/c2cc(O)cc(O)c2C(=O)O1
inactive: Potency [1] > 92 µM | Potency [3] > 92 µM | Potency [4] > 92 µM | Potency [8] | activity change, negative = cytotoxicity [10] -28.2% [at 91.7 µM] | outcome [11] | outcome [12] | outcome [13] | outcome [14] | outcome [15] | outcome [16] | outcome [17] | outcome [18] | outcome [19] | outcome [20] | caspase-3 activation [21] 5.71% [at 91.7 µM] and 9.28% [at 91.7 µM] | Potency [23] | Potency [24] | Potency [25] | outcome [26] | Potency [27] | Potency [28] | Potency [29] | Potency [30] | Potency [31] | Potency [32] | Potency [33] | Potency [34] | Potency [35] | Potency [36] | Potency [37] | Potency [38] | Potency [39] | Potency [40]
active: Potency [2] 31.1 µM and 40.2 µM | Potency [5] 59.8 µM | activity change, negative = cytotoxicity [6] -95.8% and -87.8% | activity change, negative = cytotoxicity [7] -105% | Potency [9] 12.6 µM and 31.6 µM | Potency [22] 316 nM and 398 nM
